# Over roughly 68,000 sequences, “fluorescence intensity (a.u.)” has its median near 9,100; the highest 2% begin near 16,000. Only a selection was taken, and the highest values are over-represented in it overall.
# Target: OsWRKY34 (Oryza sativa, UniProt Q0JBA9 1-250)
# Test: protein-binding microarray (RPBM); PBS, 2% BSA, 51.3 ng/ul salmon testes DNA, 50 uM zinc acetate, 200 nM TF, 25 C, 1 h; high values mean tight binding
# Conditions: protein: recombinant; tags: N-terminal polyhistidine and DsRed monomer fusion (pET32a); label: CyDye5-dUTP incorporated in the synthesized complementary strand; 3' TTTTT single-stranded linker to array surface; dsDNA, one strand shown
# Method in brief: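 Transcription factors were each fused at the N-terminus to a polyhistidine tag plus DsRed and expressed in E. coli BL21-CodonPlus before Ni–NTA purification. Binding to a double-stranded custom Agilent array was carried out with 200 nM protein at 25 °C for 1 h in PBS, 2% BSA, salmon testes DNA and 50 µM zinc acetate. The binding signal is per-feature fluorescence intensity, in arbitrary units, on an Axon 4000B scanner.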
# OsWRKY34, sequence (Q0JBA9 entry or part of it): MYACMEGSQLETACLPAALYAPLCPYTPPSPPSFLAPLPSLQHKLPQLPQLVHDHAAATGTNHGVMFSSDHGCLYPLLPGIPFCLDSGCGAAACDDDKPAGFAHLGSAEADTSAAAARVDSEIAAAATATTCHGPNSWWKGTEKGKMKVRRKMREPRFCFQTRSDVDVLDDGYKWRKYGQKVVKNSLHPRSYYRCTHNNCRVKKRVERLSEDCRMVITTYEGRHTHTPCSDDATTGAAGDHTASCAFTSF
row,Sequence,binding signal
1,TGTTATTATTGCCGTTGTCTTTATTTTTCTTTTTTGAAAACGGAGTCACCTAGTGCAG,9580 fluorescence intensity (a.u.)
2,CCCATTCTTTCACTTTTGACCTTTTTTTATCATTTTGTTTCGGAGTCACCTAGTGCAG,9510 fluorescence intensity (a.u.)
3,CTTTTCTCATCCCTTTTGTTTCTTCACTCCGGCTCACCGCCGGAGTCACCTAGTGCAG,8230 fluorescence intensity (a.u.)
4,CCTATTTTTGATGTTCCGGATTTTTTCTTTGCGGCCAAAACGGAGTCACCTAGTGCAG,11700 fluorescence intensity (a.u.)
5,TTCTTTTCGCTAGTGATGTCTAGCGTTTCTTTTGACAAATCGGAGTCACCTAGTGCAG,8560 fluorescence intensity (a.u.)
6,AGGATCGAGGAATTCAGTTAAGCAAAAATATTTATACATGCGGAGTCACCTAGTGCAG,47600 fluorescence intensity (a.u.)
7,GGTCTTGTCTGTTGTGTTAGCCATTTGTACCAACTCATGACGGAGTCACCTAGTGCAG,12000 fluorescence intensity (a.u.)
8,GTTTTGATTGGCATATGGTCCCTCCAATCCGTGTAATTGTCGGAGTCACCTAGTGCAG,8320 fluorescence intensity (a.u.)
9,AAAGATCGCTTTTTCCGTGGTAGGCTTCTCCATTTTATTTCGGAGTCACCTAGTGCAG,10700 fluorescence intensity (a.u.)
10,CGCTCCTCGCGGCCGCCGCCGCCGCCTCCCTCCTCGCCTTCGGAGTCACCTAGTGCAG,8660 fluorescence intensity (a.u.)
11,TATAGTAGTATGGGTGGAGATTTATATTTTTCTCTCGATTCGGAGTCACCTAGTGCAG,8940 fluorescence intensity (a.u.)
12,ATCCCGCTTATCCCACTTCTAATTCATTTTTTCTTTTAAACGGAGTCACCTAGTGCAG,10900 fluorescence intensity (a.u.)
13,CGCCGTTGACTTTTTCTCACATGTTTGACCATTCGTCTTACGGAGTCACCTAGTGCAG,42500 ± 475 fluorescence intensity (a.u.)
14,ACCTGGCTGTGCATGTACTACCCCAATGCATTTCTCTCTCCGGAGTCACCTAGTGCAG,8250 fluorescence intensity (a.u.)
15,CGTTCTGTCATTTGGGTTTTATGTTTGTTCTCTCTTGTTTCGGAGTCACCTAGTGCAG,12000 fluorescence intensity (a.u.)
16,TTTTTCTCGGTAATTTTGTGATTGGTCTACTCCTACAAAACGGAGTCACCTAGTGCAG,8290 fluorescence intensity (a.u.)
17,AAACGTATGGCTGCTCTCTCTCTGCTGATGATCTCTCTCTCGGAGTCACCTAGTGCAG,8180 fluorescence intensity (a.u.)
18,AGAGGAGGAGAGTGGTGGTGGTGCGAGAGGGAGGGAGATGCGGAGTCACCTAGTGCAG,9230 fluorescence intensity (a.u.)
19,ACTCTCTCCGTTTCGAAATGTTTGACGCTGTTGACTTTTTCGGAGTCACCTAGTGCAG,17500 fluorescence intensity (a.u.)
20,AGAGGGGAGGGAGGAGGATTATGGTTTTTTTTCTCTAAAACGGAGTCACCTAGTGCAG,16700 fluorescence intensity (a.u.)
21,AAACCAACCCCACCCAACCCACGCGAGAACCGTGGACCACCGGAGTCACCTAGTGCAG,9500 fluorescence intensity (a.u.)
22,ATATTTCTATGATTCTATCCCCTCCAGATTTATCGGCGCCCGGAGTCACCTAGTGCAG,8310 fluorescence intensity (a.u.)
23,GGCCTTGTTCGGTTGGTCCGGGAATGACTGGGGTTGGGCTCGGAGTCACCTAGTGCAG,9210 fluorescence intensity (a.u.)
24,TTTGGGTTGTGCTTAGGTTTCCTTCTCGGGCTTTGTTGTACGGAGTCACCTAGTGCAG,18700 fluorescence intensity (a.u.)
25,TTATGGTTGTTTTCTTCGGTTCTTTGTTTTTTTAAAAAAACGGAGTCACCTAGTGCAG,11600 fluorescence intensity (a.u.)
26,CGTCTCTCCCGATCCGTCCCATCAAAAAGCAACACCAATACGGAGTCACCTAGTGCAG,8530 fluorescence intensity (a.u.)
27,CTCCGTAAGCTCCAGCCCACTGCCACCGCTGCTCCAGCTACGGAGTCACCTAGTGCAG,8250 fluorescence intensity (a.u.)

row,Sequence,binding signal
1,TGACATGGTTGTTAGGGTTTGCGAGCAAATTTTCGTGGGGCGGAGTCACCTAGTGCAG,10100 fluorescence intensity (a.u.)
2,AATCAGAATATTACCTTCTTGTATTTGTTCTCTGTAGGAACGGAGTCACCTAGTGCAG,8870 fluorescence intensity (a.u.)
3,CTCGCCGCCGTTCGTCTCCGCCGCCACCGCCGCCGCCATGCGGAGTCACCTAGTGCAG,11300 fluorescence intensity (a.u.)
4,TGTTGACTTTTGGATACATGTTTGACAATTCGTCTTATTTCGGAGTCACCTAGTGCAG,14700 fluorescence intensity (a.u.)
5,GCAGCGACGACATCTGACGGCCTCACCTACCTTTCGGTCTCGGAGTCACCTAGTGCAG,8460 fluorescence intensity (a.u.)
6,TTCTCTTTTATCTGTTTGCTTCCTATAAATTCTACGCGATCGGAGTCACCTAGTGCAG,8480 fluorescence intensity (a.u.)
7,TTTTAATGTATGACGCTGTTGACTTTTTATCCAACGTTTGCGGAGTCACCTAGTGCAG,16400 fluorescence intensity (a.u.)
8,TCCGCTTCTGCTATCTCTCGTCACTCTTCAGTCTTCACCTCGGAGTCACCTAGTGCAG,8050 fluorescence intensity (a.u.)
9,CGCTGTTCAGACGTTGACTCTCGTTGTTTTTATAGTTTTTCGGAGTCACCTAGTGCAG,14600 fluorescence intensity (a.u.)
10,CGTCCTTATTGTGGTTTTCCACGTGTTTGTCTCTGTGTTTCGGAGTCACCTAGTGCAG,13300 fluorescence intensity (a.u.)
11,CACCAAGCATGTCCATGACCTTGCACTCTTGGCTCACTCGCGGAGTCACCTAGTGCAG,8030 fluorescence intensity (a.u.)
12,AGGTTCCGGGAGGGCGGGGTGGAGCACGAGGCGGCGGTGCCGGAGTCACCTAGTGCAG,10600 fluorescence intensity (a.u.)
13,ACCCACTTTCGACTCCATGAATTTCATCACATTTGTTTTACGGAGTCACCTAGTGCAG,18600 fluorescence intensity (a.u.)
14,CTACCTCCATATTTTAATGTATGACGCCGTTGACTTTTTGCGGAGTCACCTAGTGCAG,37500 fluorescence intensity (a.u.)
15,CATATTTTAATTTTAATGTATGACACCGTTGACTTTTCGACGGAGTCACCTAGTGCAG,16000 fluorescence intensity (a.u.)
16,GGCGGGCGCGGTGGAGGCGGGGAGGAAGGGGAGCGGAGGTCGGAGTCACCTAGTGCAG,9390 fluorescence intensity (a.u.)
17,TATGCTTCATCTGTTCTTCTACATTGTTATCTACTATCTGCGGAGTCACCTAGTGCAG,10100 fluorescence intensity (a.u.)
18,TTGTGTAGGTTTTGTTTCTTTCTTCTTTTTTCGAAAAGAGCGGAGTCACCTAGTGCAG,8940 fluorescence intensity (a.u.)
19,TTCCTGCTCTGTCCGTGCTCGACTCAATTCATTGTCAACCCGGAGTCACCTAGTGCAG,8690 fluorescence intensity (a.u.)
20,ATATGTTTAAAAAAGTCAACGGCGTCAAACATTTAGGGATCGGAGTCACCTAGTGCAG,18600 fluorescence intensity (a.u.)
21,TTTTGCTTATCATATCATATATTTTCTAAGCTTGATTTTTCGGAGTCACCTAGTGCAG,8050 fluorescence intensity (a.u.)
22,TTGACGCCGTTGACTTTTTAATACATGTTTGACCATTCGTCGGAGTCACCTAGTGCAG,44300 fluorescence intensity (a.u.)
23,GCCTCTTTTTTGTCGCTCTCACTGTCTCACACCTACACGTCGGAGTCACCTAGTGCAG,16400 fluorescence intensity (a.u.)
24,TGGGGATGTGTTGTGGTGAGCTGGAAAGTGCAAACTGGTTCGGAGTCACCTAGTGCAG,9630 fluorescence intensity (a.u.)
25,TGTATGTGTGGTGTGTGTTCATGTGCATCCTGAATTTTACCGGAGTCACCTAGTGCAG,14200 fluorescence intensity (a.u.)
26,TACATGTTTGACTTTGACTTGGTTTTTGGATATTTCATTTCGGAGTCACCTAGTGCAG,9170 fluorescence intensity (a.u.)
27,CGCCGTTGACTTTTTTAAATATGTTTGACCGTTCGTCTTACGGAGTCACCTAGTGCAG,39400 fluorescence intensity (a.u.)
